The campaign covered roughly 5,500 compounds. About 2,000 (36%) were called active. Roughly 18% stayed inconclusive and do not appear here. Cut-off read from the data, not from the text of the source: active = normalized growth mostly below about 0.91 (no sharp cut-off); inconclusive = no clear call, values can overlap the other calls; inactive = mostly above about 0.92. Some of the results follow.
Assay: chemical genetic growth profiling, strain panel (AID 1159580);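 note: tested at 20 µM; growth read once vehicle control cultures reached saturation at 30 °C; 1 = growth at the plate median or of vehicle wells; lower values mean less growth of the strain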
Conditions: S. cerevisiae deletion strains, growth OD

Measured: normalized growth

COc1ccc(/C=C/C(=O)c2ccc(O)cc2O)cc1
active: locus YAL021C, strain ccr4, stronger effect = lower value 0.643 | locus YAL026C, strain drs2, stronger effect = lower value 0.39 | locus YAL030W, strain snc1, stronger effect = lower value 0.477 | locus YBL061C, strain skt5, stronger effect = lower value 0.371 | locus YBR009C, strain hhf1, stronger effect = lower value 0.329 | locus YBR023C, strain chs3, stronger effect = lower value 0.296 | locus YBR171W, strain sec66, stronger effect = lower value 0.736 | locus YBR231C, strain swc5, stronger effect = lower value 0.35 | locus YBR279W, strain paf1, stronger effect = lower value 0.486 | locus YCL011C, strain gbp2, stronger effect = lower value 0.414 | locus YCL016C, strain dcc1, stronger effect = lower value 0.398 | locus YCL061C, strain MRC1, stronger effect = lower value 0.494 | locus YCL069W, strain vba3, stronger effect = lower value 0.436 | locus YCR088W, strain abp1, stronger effect = lower value 0.637 | locus YDL005C, strain med2, stronger effect = lower value 0.412 | locus YDL040C, strain nat1, stronger effect = lower value 0.68 | locus YDR001C, strain nth1, stronger effect = lower value 0.546 | locus YDR069C, strain doa4, stronger effect = lower value 0.815 | locus YDR137W, strain rgp1, stronger effect = lower value 0.218 | locus YDR159W, strain sac3, stronger effect = lower value 0.355 | locus YDR195W, strain ref2 0.69 | locus YDR297W, strain sur2, stronger effect = lower value 0.643 | locus YDR334W, strain swr1, stronger effect = lower value 0.383 | locus YDR335W, strain msn5, stronger effect = lower value 0.477 | locus YDR392W, strain spt3, stronger effect = lower value 0.107 | locus YEL003W, strain gim4, stronger effect = lower value 0.333 | locus YEL037C, strain rad23, stronger effect = lower value 0.678 | locus YEL061C, strain CIN8 (second series), stronger effect = lower value 0.222 | locus YER015W, strain faa2, stronger effect = lower value 0.496 | locus YER016W, strain bim1, stronger effect = lower value 0.488 | locus YER111C, strain swi4, stronger effect = lower value 0.193 | locus YER155C, strain BEM2 (second series), stronger effect = lower value 0.125 | locus YFR010W, strain ubp6, stronger effect = lower value 0.661 | locus YGL167C, strain pmr1, stronger effect = lower value 0.782 | locus YGL173C, strain kem1, stronger effect = lower value 0.326 | locus YGL227W, strain vid30, stronger effect = lower value 0.246 | locus YGL240W, strain doc1, stronger effect = lower value 0.349 | locus YGL253W, strain hxk2, stronger effect = lower value 0.23 | locus YHR013C, strain ard1, stronger effect = lower value 0.352 | locus YHR027C, strain rpn1, stronger effect = lower value 0.59 | locus YHR030C, strain SLT2, stronger effect = lower value 0.458 | locus YHR079C, strain IRE1, stronger effect = lower value 0.48 | locus YHR142W, strain chs7, stronger effect = lower value 0.175 | locus YJL092W, strain hpr5, stronger effect = lower value 0.523 | locus YJL095W, strain BCK1 (second series), stronger effect = lower value 0.187 | locus YJL095W, strain BCK1, stronger effect = lower value 0.423 | locus YJL115W, strain asf1, stronger effect = lower value 0.56 | locus YJL129C, strain trk1, stronger effect = lower value 0.386 | locus YJL154C, strain vps35, stronger effect = lower value 0.697 | locus YJL164C, strain tpk1, stronger effect = lower value 0.324 | locus YJL166W, strain qcr8, stronger effect = lower value 0.266 | locus YJL187C, strain SWE1, stronger effect = lower value 0.492 | locus YJR066W, strain TOR1, stronger effect = lower value 0.439 | locus YKL160W, strain elf1, stronger effect = lower value 0.299 | locus YKR026C, strain gcn3, stronger effect = lower value 0.784 | locus YKR091W, strain srl3, stronger effect = lower value 0.699 | locus YLL001W, strain dnm1, stronger effect = lower value 0.528 | locus YLL026W, stronger effect = lower value 0.267 | locus YLL041C, strain sdh2, stronger effect = lower value 0.615 | locus YLR027C, strain aat2, stronger effect = lower value 0.369 | locus YLR113W, strain HOG1, stronger effect = lower value 0.361 | locus YLR221C, strain rsa3, stronger effect = lower value 0.28 | locus YLR258W, strain gsy2, stronger effect = lower value 0.476 | locus YLR262C, strain YPT6 (second series), stronger effect = lower value 0.221 | locus YLR320W, strain mms22, stronger effect = lower value 0.14 | locus YLR342W, strain FKS1, stronger effect = lower value 0.313 | locus YLR357W, strain rsc2, stronger effect = lower value 0.633 | locus YLR370C, strain arc18, stronger effect = lower value 0.619 | locus YLR384C, strain iki3, stronger effect = lower value 0.671 | locus YML120C, strain ndi1, stronger effect = lower value 0.336 | locus YMR058W, strain fet3, stronger effect = lower value 0.34 | locus YMR125W, strain sto1, stronger effect = lower value 0.205 | locus YMR129W, stronger effect = lower value 0.707 | locus YMR205C, strain PFK2, stronger effect = lower value 0.26 | locus YMR231W, strain pep5, stronger effect = lower value 0.462 | locus YNL071W, strain lat1, stronger effect = lower value 0.0785 | locus YNL183C, strain NPR1, stronger effect = lower value 0.516 | locus YNL209W, strain ssb2, stronger effect = lower value 0.661 | locus YNL248C, strain rpa49, stronger effect = lower value 0.402 | locus YNL322C, strain KRE1 (second series), stronger effect = lower value 0.618 | locus YNR049C, strain mso1, stronger effect = lower value 0.631 | locus YOR001W, strain rrp6, stronger effect = lower value 0.444 | locus YOR070C, strain gyp1, stronger effect = lower value 0.336 | locus YOR080W, strain dia2, stronger effect = lower value 0.631 | locus YOR083W, strain WHI5, stronger effect = lower value 0.479 | locus YOR106W, strain vam3, stronger effect = lower value 0.38 | locus YOR231W, strain MKK1, stronger effect = lower value 0.495 | locus YOR265W, strain rbl2, stronger effect = lower value 0.535 | locus YOR270C, strain vph1, stronger effect = lower value 0.161 | locus YOR290C, strain snf2, stronger effect = lower value 0.28 | locus YPL051W, strain arl3, stronger effect = lower value 0.273 | locus YPL078C, strain atp4, stronger effect = lower value 0.32 | locus YPL106C, strain sse1, stronger effect = lower value 0.458 | locus YPL240C, strain hsp82, stronger effect = lower value 0.44 | locus YPL256C, strain CLN2, stronger effect = lower value 0.5
